# Measurements taken from PubChem BioAssay AID434973 (Sanford-Burnham Center for Chemical Genomics, 2010).
# About 4,900 (1.5%) of roughly 330,000 compounds were called active. The sample as a whole holds a higher share of actives than the screen did. Unmarked numbers belong to inactive results.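 The calls were made as follows: active = inhibition above about 50% at the single test dose (limit read from the data); inactive = the rest.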
# Target: Sentrin-specific protease 7 (Homo sapiens) (UniProt Q9BQF6)
# Assay: blockers of human SENP7 peptidase activity – biochemical, luminescence, uHTS, primary screen (AID 434973);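 also: plate controls were DMSO with enzyme for no effect and no enzyme buffer wells for full effect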
# Details: recombinant SENP7, Z-RLRGG-aminoluciferin luminescence, 40 min; at 5 µM; active compounds read high
row,Structure (SMILES),inhibition
1,CN(Cc1c(F)cccc1Cl)C(=O)CNC(=O)c1ccc2c(c1)OCO2,-9.22%
2,O=C(Nc1cccc([N+](=O)[O-])c1)c1ccc2c(c1)OCO2,66.9% (active)
3,Cc1cccc(C)c1Nc1nnc(SCC(=O)Nc2sccc2C#N)s1,8.73%
4,CCn1cc(C(=O)NCCCN2CCCCCC2)c(=O)c2cc(S(=O)(=O)N3CCc4ccccc4C3)ccc21,7.21%
5,COc1ccc(C(=O)NC2=NCCS2)c(OC)c1,24.6%
6,Cc1ccc(CN2CCN(Cc3ccccc3-c3ccco3)CC2CCO)o1 (configuration not stated),4.02%
7,CCOc1ccc(N/C=C/C(=O)c2ccccc2)cc1,99.3% (active)
8,C=C(Br)Cn1c(CCCC)nc2ccccc21,2.52%
9,Cc1nc2ccccc2c(=O)n1-c1ccc(NS(=O)(=O)c2ccc(F)cc2F)cc1,-0.987%
10,O=[N+]([O-])c1ccc2oc(-c3cccc(O)c3)nc2c1,87.7% (active)
11,c1ccc(-n2nc3ccccc3n2)cc1,1.86%
12,O=C(NCc1ccccn1)c1c(O)c2c([nH]c1=O)CCCC2,53.8% (active)
13,N/C(=N\OC(=O)c1ccc([N+](=O)[O-])cc1)c1ccccn1,94.8% (active)
14,CCc1nnc(NC(=O)CSCc2cc(=O)n3cc(C)sc3n2)s1,-0.123%
15,CC1CCc2c(c3ccccc3[nH]c2=O)O1 (configuration not stated),4.43%
16,Cc1ccc(NC(=O)c2cccc(S(=O)(=O)N3CCCc4ccccc43)c2)nc1,5.31%
17,CC(=O)Nc1ccc(NC(=O)CSc2nnc(COc3ccccc3C)n2CC2CCCO2)cc1 (configuration not stated),5.76%
18,Cc1nc2cc(NC(=O)Nc3cccc(F)c3)ccc2n1C,96.5% (active)
19,Cc1ccc(CNC(=O)C2CCCN2C(=O)NCc2ccccc2)cc1 (configuration not stated),-3.49%
20,CC(C)(C)n1nc2c(c1NC(=O)c1cc3ccccc3o1)CSC2,6.18%
21,CSc1ccc(C#N)cc1NC(=O)c1ccc(Cl)cc1,0.394%
22,CN1CCN(CCNC(=O)Nc2ccccc2[N+](=O)[O-])CC1,-10.6%
23,CC(C)(C)c1ccc(/C=C/C(=O)NC2CCS(=O)(=O)C2)cc1 (configuration not stated),5.24%
24,O=C1CC(Cc2ccccc2)C(=O)N1c1ccc(Cl)cn1 (configuration not stated),-5.29%
25,CC(C)Sc1ncnc2c1cnn2-c1ccccc1,45.7%

row,Structure (SMILES),inhibition
1,CCOC(=O)c1cc(S(=O)(=O)NCCc2ccc(OC)c(OC)c2)cn1C,7.17%
2,COc1ccc2c(c1OC)C(=O)OC2Nc1nc(-c2ccccc2)cs1 (configuration not stated),1.44%
3,CC(=O)Nc1ccc(S(=O)(=O)NCC2CCC(C(=O)NCCc3ccccc3)CC2)cc1 (configuration not stated),2.3%
4,COc1ccc(C(=O)Nc2ccc(C3(C#N)CCCC3)cc2)cc1OC,95.4% (active)
5,N/C(=N\OC(=O)/C=C/c1ccccc1)c1ccc(Br)cc1,9.06%
6,COC(=O)C1=C(C)N(c2ccc(C)cc2)/C(=C/c2ccc(O)cc2)C1=O,8.14%
7,Cc1cccc(-c2noc(CCC(=O)NC3CCCC3)n2)c1,-8.85%
8,Cc1noc(C)c1C(=O)NC(C)c1ccc2c(c1)OCO2 (configuration not stated),1.47%
9,O=C(CSC(=S)N1CCOCC1)c1cc(Br)cc(Br)c1O,1.34%
10,COc1ccccc1NC(=O)c1ccc(N2CC3CC(C2)c2cccc(=O)n2C3)c(NC(=O)c2cccnc2)c1 (configuration not stated),70.4% (active)
11,Cc1nc2ccccc2c(-c2ccccc2)c1C(=O)c1ccccc1,-0.427%
12,CCNc1nc(N)nc(Oc2ccc(OCC)nn2)n1,73.1% (active)
13,COc1ccc(Cc2nnc(SCC(=O)c3cccc([N+](=O)[O-])c3)n2C)cc1,73.6% (active)
14,Cc1ccc(NC(=O)c2sccc2C)cc1[N+](=O)[O-],83.7% (active)
15,COc1ccc(CN2CCOC2=O)cc1OC,0.943%
16,O=C(O)c1ccc(S(=O)(=O)N2CCOCC2)o1,-7.75%
17,COc1ccc(C(=O)NC(=S)Nc2ccc(Cl)cn2)cc1OC,-7.53%
18,COc1ccc(OC)c(CNC(=O)c2cc(=O)[nH]c3ccc(S(=O)(=O)N4CCCC4)cc23)c1,0.442%
19,O=C(Nc1ccc(NC(=O)c2ccco2)c(Cl)c1)c1cccc([N+](=O)[O-])c1,52.1% (active)
20,Cc1cc(N2CCOCC2)nc(-c2ccc(Br)cc2)n1,-7.07%
21,CCNC(=O)CC1C(=O)N(c2ccc(F)cc2)C(=O)N1CCc1sccc1C (configuration not stated),7.13%
22,O=[N+]([O-])c1cccc(C2=NCCS2)c1,-1.11%
23,CC(=O)c1sc(N/N=C/c2ccc(C(C)C)cc2)nc1C,0.0938%
24,CC(C)C(=O)Nc1ccc(C(=O)NNC(=O)c2cccs2)cc1,-0.683%
25,C=CCSc1nnc(NC(=O)c2ccc(NC(C)=O)cc2)s1,4.95%

row,Structure (SMILES),inhibition
1,COc1ccc(C(=O)Nc2ccccc2C(=O)N/N=C/c2ccc(O)c(OC)c2)cc1,101% (active)
2,CSc1ccccc1-c1nnc(-c2ccc(Cl)cc2)o1,28.1%
3,Cc1cc(NC(=O)c2ccc(F)cc2)ccc1NC(=O)c1ccco1,64.1% (active)
4,CC(C)Oc1ccc(C(=O)NCC(=O)Nc2ccc3c(c2)CCC3)cc1,3.44%
5,Cc1ccccc1Nc1nc(-c2cccnc2)cs1,54.3% (active)
6,COc1ccccc1-c1oc2ccccc2c1C#CCCCCO,5.54%
7,Cc1ccccc1Nc1c([N+](=O)[O-])ccc2nonc12,-0.26%
8,O=C(Nc1ccncc1)c1cc2ccccc2o1,60.6% (active)
9,CC(=O)Nc1ccc(/C=C/C(=O)c2ccccc2)cc1,-13.6%
10,Cc1ccc(C2(C)NC(=O)N(CC(=O)Nc3ccccc3C(=O)N3CCCCC3)C2=O)cc1 (configuration not stated),12.4%
11,Clc1ccc(C2=CSC3=Nc4cccc5cccc(c45)N23)cc1,51.9% (active)
12,Cn1cccc1C(=O)OCC(=O)NCCc1ccccc1,-5.93%
13,O=C1C(=O)N(CCCN2CCOCC2)C(c2ccc([N+](=O)[O-])cc2)/C1=C(\O)c1ccc2c(c1)OCCO2 (configuration not stated),56.5% (active)
14,COc1ccc(C2c3c(C)nn(-c4ccccc4)c3NC(=O)N2c2ccccc2)cc1 (configuration not stated),3.05%
15,COc1ccccc1-c1nc(C(F)(F)F)c(OC)o1,-6.4%
16,O=C(COC(=O)c1ccccn1)NNC(=O)c1ccc([N+](=O)[O-])cc1,4.18%
17,O=C(Nc1ccc(NC(=O)c2ccc3c(c2)OCO3)cc1)c1cccc(Cl)c1,1.85%
18,O=C1C(=O)N(CCN2CCOCC2)C(c2cccc(Cl)c2)/C1=C(/O)c1ccc2c(c1)OCO2 (configuration not stated),0%
19,CC(C)c1c(O)nc(SCCOc2ccc(Cl)cc2)[nH]c1=O,8.54%
20,COc1ccccc1C(=O)NNC(=O)c1ccc(NC(=O)c2ccccc2)cc1,11.6%
21,Cc1ccc(C(=O)NNC(=O)c2ccc3c(c2)OCCO3)cc1,6.51%
22,CS(=O)(=O)N1CCCC(C(=O)N2CCOCC2)C1 (configuration not stated),-2.39%
23,CCCc1cc(C(=O)Nc2ccc(C(=O)OC)cc2)cs1,-0.862%
24,COc1ccccc1OCc1ccc(C(=O)NC(C)c2ccccc2)o1 (configuration not stated),-1.75%
25,N#Cc1ccc(OCc2nnc(-c3ccc([N+](=O)[O-])cc3)o2)cc1,-0.787%

row,Structure (SMILES),inhibition
1,Cc1nn(C)cc1C(=O)c1ccccc1,7.95%
2,O=C(Nc1ccccc1)c1ccc2c(c1)OCCCO2,90.7% (active)
3,CNC(=S)N/N=C/c1ccc(N2CCOCC2)s1,12.6%
4,O=C(NCCC1=CCCCC1)C1CCN(Cc2cnn(-c3ccccc3)c2-n2cccc2)CC1,-3.45%
5,O=C(Cc1csc(Nc2nc(=S)[nH]c3ccccc23)n1)NCCCN1CCN(c2cccc(Cl)c2)CC1,6.52%
6,COc1ccccc1C1CCN(C(=S)Nc2ccc(Br)cc2)CC1,5.73%
7,COc1ccccc1OCC(=O)O/N=C(\N)c1ccccn1,7.18%
8,Cc1ccnc(Nc2nc3ccccc3s2)n1,88.5% (active)
9,CN(C(=O)CSc1nncc2ccccc12)C1CCCCC1,-7.84%
10,Cc1ccc(-n2nc(-c3ccco3)cc2C(=O)NCc2cccnc2)cc1,0.29%
11,CC(=O)OCc1cc(=O)n(C)c(=O)n1C,6.2%
12,COc1cc(OC)cc(/C(N)=N/O)c1,0.905%
13,COC(=O)[C@H](CC(C)C)NC(=O)N1CCCCC1C (some centres not stated),1.79%
14,CCN(C(=O)COC(=O)c1c(C)nn(-c2ccccc2)c1Cl)c1c(N)n(Cc2ccccc2)c(=O)[nH]c1=O,2.84%
15,CN(CCC(=O)Nc1cc(S(=O)(=O)N(C)C)ccc1Cl)CC(=O)Nc1ccc(F)cc1,4.2%
16,COc1ccc(NC(=O)c2sccc2SCC#N)cc1,7.98%
17,CC(OC(=O)c1ccc2ccccc2n1)C(=O)c1ccccc1 (configuration not stated),55.8% (active)
18,CCOC(=O)c1cnc(Nc2nc3ccccc3o2)nc1CSC(=S)N1CCCCC1,0.449%
19,O=S(=O)(c1ccc(F)cc1)N1CCN(C(=S)NCc2ccco2)CC1,-0.183%
20,COc1cc(NC(=O)c2cccs2)ccc1NC(=O)c1ccccc1Cl,-1.86%
21,CC(C)(C)c1ccc(C(=O)NCc2ccco2)cc1,-16.4%
22,COc1cc(C2/C(=C(\O)c3ccc4c(c3)CC(C)O4)C(=O)C(=O)N2c2nnc(C)s2)cc(OC)c1OC (configuration not stated),0.235%
